Source: PubChem BioAssay (National Center for Advancing Translational Sciences (NCATS))
IP6K1 inhibitor = Primary qHTS assay for small molecule inhibitors of Inositol hexaphosphate kinase 1 (IP6K1) | AID 1645851, 2021 | actives 0.81% (n = 140,000) | Inositol hexakisphosphate kinase 1 (Homo sapiens), Q92551 | activity change, % (series mostly up to about 58 µM) | IP6K1 kinase, ADP-Glo luminescence, 2 h; hits give low values; in the data active = activity change below about -25%
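ADP-Glo luminescence measures ADP made by human IP6K1 during a 2 h RT reaction with ATP/IP6 (mix at 1.3 mM/130 uM); top library doses 57.5 and 19.1 uM final.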
SNCA expr inh = Primary qHTS assay for inhibitors of alpha-synuclein gene (SNCA) expression | HEK-293 SNCA-luciferase knock-in, luminescence, 24 h | Potency, µM (top dose mostly 57.2 µM), most hits filed as inhibitors | actives 0.17% (n = 140,000); also: nearly all actives have a fitted effect of over 45% in size
SNCA viab count = GF-AFC viability counterscreen for inhibitors of alpha-synuclein gene (SNCA) expression | HEK-293-SNCA-luc viability, GF-AFC fluorescence, 24 h | Potency, µM (titrated, usually from 57.1 µM), most hits filed as cytotoxic | actives 0.12% (n = 150,000); also: nearly all actives have a fitted effect of over 30% in size
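HEK-293-SNCA-luc cells (1500/well) plated 24 h, then exposed 24 h to a dilution series; GF-AFC added 30 min at 37C, fluorescence 405/540 nm; normalised to medium-only and DMSO wells, Hill fit.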
KDM5B inhibitor = Primary screen for KDM5B Histone Demethylases FDH-coupled qHTS; KDM5B demethylase, FDH-coupled NADH fluorescence (FDH is formaldehyde dehydrogenase); Potency, µM (top dose mostly 57.7 µM), most hits filed as inhibitors; actives 2.6% (n = 220,000); Lysine-specific demethylase 5B (Homo sapiens), Q9UGL1; also: nearly all actives have a fitted effect of over 70% in size
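Coupled FDH/NAD⁺ fluorescence readout. KDM5BΔAP 200 nM final; compound titration, 10 min RT preincubation; substrate mix 12.5 µM H3K4me3, 25 µM 2-OG, 50 µM Fe(II), 100 µM ascorbate, 0.25 mM NAD⁺, 0.25 U/mL FDH; ΔRFU over 30 min.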
Large screens that a line does not name were inactive. The list is not random: actives were taken first. Their share in the collection is about 3%. Unless noted, calls follow the shape of the dose curve; as a rule, active = well fitted curve in the direction sought with a large enough effect; inconclusive = small, poorly fitted or top-dose-only effect, or another doubt; inactive = no such curve, though single readings can be large; an effect the other way counts as inactive or inconclusive.

CN(C)C[C@@H]1CN(c2ncccn2)C[C@H]1NC(=O)Cc1c[nH]c2ccccc12	SNCA expr inh inconclusive, KDM5B inhibitor inconclusive
O=C(NCC(F)(F)F)c1ccc2oc(-c3ccncc3)nc2c1	none (no result: KDM5B inhibitor)
Cc1cc(N2CCC3(CCCN(CC4CCC4)C3=O)C2)nc2ccccc12 (stereo unspecified)	SNCA expr inh inconclusive, SNCA viab count inconclusive, KDM5B inhibitor 28µM
Cc1cn2nc(C(=O)N3CCN(c4ccccc4)CC3)cc2c(N(C)Cc2ccccc2)n1	KDM5B inhibitor 25.1µM
O=[S+]1([O-])c2cnccc2O[C@@H](COCc2ccccc2)CN1Cc1cccc(F)c1	none (no result: SNCA expr inh, SNCA viab count, KDM5B inhibitor)
CC(C)Cc1cc(C(=O)N2C[C@H](C3CC3)[C@@H](N)C2)n(C)n1	none
c1cn2c(NC3CCCCC3)c(-c3ccc(N4CCOCC4)cc3)nc2cn1	none (no result: IP6K1 inhibitor, SNCA expr inh, SNCA viab count)
O=c1n(-c2ccc(F)cc2F)nc2n1CCN([S+](=O)([O-])c1cccc(C(F)(F)F)c1)C2	none
N#Cc1ccc(CN2C[C@@H]3C[C@H]2C(=O)N(Cc2ccccc2)c2ccccc2O3)cc1	KDM5B inhibitor 28µM
CC(C)(C)CC(=O)N[C@H]1C[C@H]2C(=O)Nc3ccc(-c4cccs4)cc3C(=O)N2C1	KDM5B inhibitor 18µM
CNC(=O)C1CCCN(Cc2cccc(-c3cccs3)c2)C1 (stereo unspecified)	none (no result: SNCA expr inh, SNCA viab count, KDM5B inhibitor)
COc1cc(O)ccc1CN1CCn2nnc(CCC(=O)N3CCCC3)c2C1	KDM5B inhibitor 14µM
COc1ccc2cc(C(=O)N3CCc4n[nH]c(=O)n4CC3)[nH]c2c1	KDM5B inhibitor inconclusive
Cn1ncc2c(C(=O)NCc3cccnc3)cc(-c3ccc(Cl)cc3Cl)nc21	KDM5B inhibitor 79.4µM
COC1C(=O)N(c2cccc(F)c2)C12CCN(C(=O)c1cc3ccccc3[nH]1)CC2 (stereo unspecified)	KDM5B inhibitor inconclusive
CCOc1cc(-c2nc(C3CC(=O)N(c4ccc(F)c(Cl)c4)C3)no2)cc(OCC)c1OCC (stereo unspecified)	KDM5B inhibitor inconclusive
O=C(NCc1nnc2ccc(-c3ccccc3)nn12)c1ccco1	KDM5B inhibitor 28.2µM
CCc1noc(-c2cccn3c(CNC(=O)c4cccc(C)c4)nnc23)n1	SNCA expr inh inconclusive, KDM5B inhibitor 28.2µM
COc1ccc(C(=O)N[C@@H]2CN(c3ncccn3)C[C@H]2CN(C)C)cc1OC	KDM5B inhibitor 28.2µM
CN(c1cc(=O)c2ccnc(-c3ccc([S+](C)(=O)[O-])cc3)c2o1)C1CCOCC1	KDM5B inhibitor 35µM
COCc1nncn1C1CCN(S(=O)(=O)c2ccc(Br)s2)CC1	none (no result: KDM5B inhibitor)
Cc1cc(C)cc(-c2ccc(CN3CCCC3C(=O)NCCc3ccccc3)cc2)c1 (stereo unspecified)	none (no result: KDM5B inhibitor)
COc1cc2nc(N3CCC(N4CCCCC4)CC3)nc(NC3CCCCCC3)c2cc1OC	SNCA viab count 24µM (no result: SNCA expr inh, KDM5B inhibitor)
COc1ncc(-c2nccc3c(=O)cc(N4CCN(C)CC4)oc23)cn1	KDM5B inhibitor 35.5µM
O=C(CN1CCOCC1)NCc1ccc(F)cc1	none (no result: IP6K1 inhibitor, SNCA expr inh, SNCA viab count)
CC1(COCC2CC2)COc2ccc(C(=O)Nc3ccc4[nH]ccc4c3)cc2N1 (stereo unspecified)	SNCA expr inh 7.1µM, SNCA viab count inconclusive
COc1cccc(CNC(=O)C2CCCN2C(=O)c2cccc(-c3cccc(OC)c3)c2)c1 (stereo unspecified)	SNCA viab count inconclusive (no result: KDM5B inhibitor)
O=C(Nc1ccc(-c2nnc3n2CCCC3)cc1)C1CCC1	none
Cn1ncc2c(C(=O)NCCc3ccc(F)cc3)cc(-c3ccc(Cl)nc3)nc21	SNCA expr inh inconclusive (no result: KDM5B inhibitor)
O=C(c1ccc(-c2cccs2)cc1)N1CCC(N[S+](=O)([O-])c2cccs2)CC1	none (no result: KDM5B inhibitor)
OC1CCCN(c2ccc(-c3nc(-c4cccc(C(F)(F)F)c4)no3)cn2)C1 (stereo unspecified)	KDM5B inhibitor 35µM
CCCC(C)C(=O)N1CCc2[nH]nc(C(=O)NCCCc3ccccc3)c2C1 (stereo unspecified)	SNCA expr inh inconclusive (no result: KDM5B inhibitor)
Cc1[nH]c(=O)c(C#N)cc1C(=O)N1CCCC2(CCC(=O)N(C3CC3)C2)C1 (stereo unspecified)	KDM5B inhibitor 28.2µM
CS(=O)(=O)NCCc1ccc(CC2CCN(C(=O)CC3CCCC3)CC2)cc1	none (no result: KDM5B inhibitor)
O=C(Nc1cnc(-c2cccc(Cl)c2)nc1)c1cc(F)cc(F)c1	KDM5B inhibitor 25.1µM
O=C(NCCc1ccc(Cl)cc1)c1ccc2nnc(C3CC3)n2c1	none (no result: KDM5B inhibitor)
O=C(CCC1CCN(c2cc(NC3CC3)ncn2)CC1)NCc1ccccc1Cl	SNCA expr inh 8.91µM
COc1ccc(CN2CCn3c(nn(-c4ccc([N+](=O)[O-])cc4)c3=O)C2)cc1	KDM5B inhibitor 31.6µM
OCC1(Cc2ccc(F)cc2F)CCCN(c2cnc3ccccc3n2)C1 (stereo unspecified)	SNCA expr inh inconclusive, SNCA viab count inconclusive, KDM5B inhibitor 28µM
COc1cc(F)ccc1-c1nccc2c(=O)cc(N3CCN(C)CC3)oc12	KDM5B inhibitor inconclusive
COc1cccc(NC(=O)c2cc3c(N4CCSCC4)nc(C)cn3n2)c1	KDM5B inhibitor 28µM
CC(=O)N1CCC(Cc2nc(-c3ccccc3)n[nH]2)CC1	KDM5B inhibitor 20µM
CC1=C[C@@H](CNC(=O)c2ccccc2)[C@H](C(C)C)C[C@H]1CC(=O)N1CCN(C)CC1	none
Cc1ccc(-c2nn(-c3cccc(F)c3)cc2CN(C)CCO)o1	KDM5B inhibitor 25µM
CN(C)C[C@@H]1CN(c2ncccn2)C[C@H]1NC(=O)Cc1ccc(F)cc1	KDM5B inhibitor 28µM
COc1ccccc1-c1cccc(CN2CCCC(C(=O)NCc3cccc(F)c3)C2)c1 (stereo unspecified)	SNCA expr inh inconclusive (no result: KDM5B inhibitor)
CC(C)NC(=O)N1Cc2ccccc2OC2(CCN(C(=O)c3cccc4[nH]ccc34)CC2)C1	SNCA expr inh inconclusive
COc1cccc(CC(=O)N2CCC3(CC2)OC(=O)N(Cc2csc(C)n2)C3(C)c2ccccc2)c1 (stereo unspecified)	none
O=C(NC1CCN(Cc2ccc(-c3ccsc3)cc2)C1)c1ccncc1 (stereo unspecified)	none (no result: KDM5B inhibitor)
Cc1nn2c(c1-c1ccccc1N1CCCC1)N(C(=O)C1CCOCC1)CCC2	SNCA expr inh inconclusive, KDM5B inhibitor 28µM
CCOc1nccn2c(-c3ccc(CNC(=O)c4ccnn4C)cc3)cnc12	SNCA expr inh inconclusive, KDM5B inhibitor 40µM
CC(C)NC(=O)C[C@@H]1CCNC[C@@H]1Cc1cc(-c2ccc(C(C)(C)C)cc2)on1	none
O=C(NCc1nnc2ccc(-c3ccccc3)nn12)c1cc(Cl)ccc1F	KDM5B inhibitor 25µM
CCc1noc(-c2cccn3c(CNC(=O)Cc4ccc(F)cc4)nnc23)n1	KDM5B inhibitor 28.2µM
COc1ccc(-c2ncc(CN3CCOC(c4cccnc4)C3)cn2)cc1 (stereo unspecified)	KDM5B inhibitor 22.4µM
Cc1cn2nc(C(=O)NCc3cc(F)cc(F)c3)cc2c(N(C)Cc2ccccc2)n1	KDM5B inhibitor 20µM
Cc1cn2nc(C(=O)N3CCCCC3)cc2c(N(C)Cc2ccccc2)n1	KDM5B inhibitor 31.6µM
COc1ccc(CN2CCOC(c3cccnc3)C2)cc1Cn1cccn1 (stereo unspecified)	none
